Experimental data from ChEMBL document CHEMBL2218924, “A broad activity screen in support of a chemogenomic map for kinase signalling research and drug discovery” (Biochem J, 2013).

target: T1, Dual specificity mitogen-activated protein kinase kinase 6 (Homo sapiens) (UniProt P52564); conditions: at 1 µM
T1 sequence (whole entry): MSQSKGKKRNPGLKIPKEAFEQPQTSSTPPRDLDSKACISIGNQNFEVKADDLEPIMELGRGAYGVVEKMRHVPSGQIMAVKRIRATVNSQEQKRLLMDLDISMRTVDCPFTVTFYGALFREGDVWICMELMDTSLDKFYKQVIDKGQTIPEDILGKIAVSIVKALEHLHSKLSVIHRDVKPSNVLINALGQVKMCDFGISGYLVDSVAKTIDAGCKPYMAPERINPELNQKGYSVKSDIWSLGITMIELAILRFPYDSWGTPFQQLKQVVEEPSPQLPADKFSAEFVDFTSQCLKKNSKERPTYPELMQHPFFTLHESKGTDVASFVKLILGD

Compound	residual activity
N#Cc1cnc2cnc(NCc3cccnc3)cc2c1Nc1ccc(F)c(Cl)c1	10%
CNc1cc2c(Nc3cccc(Br)c3)ncnc2cn1	72%
O=C1NC(=O)c2cc(Nc3ccc(F)cc3)c(Nc3ccc(F)cc3)cc21	72%
COc1cccc(-c2cc(=O)c3ccccc3o2)c1N	138%
Cc1cccc(-c2[nH]c(C(C)(C)C)nc2-c2ccc3c(c2)OCO3)n1	70%
c1ccc(-c2n[nH]c3c2oc2ccccc23)cc1	76%
Ic1cccc(CSc2nnc(-c3ccncc3)o2)c1	100%
CO[C@@H]1[C@H](N(C)C(=O)c2ccccc2)C[C@H]2O[C@]1(C)n1c3ccccc3c3c4c(c5c6ccccc6n2c5c31)C(=O)NC4	52%
NC(=O)c1ccc2[nH]c(-c3ccc(Oc4ccc(Cl)cc4)cc3)nc2c1	91%
O=C1Nc2cc(Br)ccc2/C1=C1/Nc2ccccc2/C1=N\O	87%
COc1cc2ncnc(Nc3ccc(Oc4ccccc4)cc3)c2cc1OC	79%
CCOc1cc2ncnc(Nc3cccc(Br)c3)c2cc1OCC	81%
O=c1cc(-c2cccc3c2Sc2ccccc2S3)oc(N2CCOCC2)c1	113%
c1ccc2c(-c3ccncc3)c[nH]c2c1	77%
Nc1cccc(-c2cc3c(Oc4cccc(O)c4)ncnc3[nH]2)c1	74%
Nc1nc(Nc2ccc(S(N)(=O)=O)cc2)nn1C(=S)Nc1c(F)cccc1F	26%
CC(C)n1cnc2c(NCc3ccccc3)nc(NCCCO)nc21	94%
O=C1NC(=O)/C(=C\c2ccc3nccnc3c2)S1	95%
O=C(O)c1ccc2c3c1cccc3c(=O)n1c3ccccc3nc21	92%
COc1cc2ncnc(Nc3ccc(O)c(Br)c3)c2cc1OC	88%
